Data on 61 molecules can be found in PubChem BioAssay AID1851 (National Center for Advancing Translational Sciences (NCATS), 2009).

Hit rate of the full screen: of about 16,000 compounds, about 5,800 (36%) were called active. Not shown: some 23% with an inconclusive outcome. The call rests on the fitted dose curve; in most records, active means well fitted curve in the direction sought with a large enough effect; inconclusive means small, poorly fitted or top-dose-only effect, or effect the other way; inactive means no such curve, though single readings can be large or run the other way. Some of the results follow.
On the % scale 0 is the no-effect control and ±100 the full control effect.

In this assay the target is Cytochrome P450 2C19 (Homo sapiens) (UniProt P33261). Briefly: Cytochrome panel assay with activity outcomes. Particulars: recombinant CYP, pro-luciferin dealkylation, luminescence, p450-cyp2c19; series mostly up to 57.1 µM; activity, negative = inhibition: at the top concentration.
Chain of Cytochrome P450 2C19 (Homo sapiens) (P33261 whole entry, looked up): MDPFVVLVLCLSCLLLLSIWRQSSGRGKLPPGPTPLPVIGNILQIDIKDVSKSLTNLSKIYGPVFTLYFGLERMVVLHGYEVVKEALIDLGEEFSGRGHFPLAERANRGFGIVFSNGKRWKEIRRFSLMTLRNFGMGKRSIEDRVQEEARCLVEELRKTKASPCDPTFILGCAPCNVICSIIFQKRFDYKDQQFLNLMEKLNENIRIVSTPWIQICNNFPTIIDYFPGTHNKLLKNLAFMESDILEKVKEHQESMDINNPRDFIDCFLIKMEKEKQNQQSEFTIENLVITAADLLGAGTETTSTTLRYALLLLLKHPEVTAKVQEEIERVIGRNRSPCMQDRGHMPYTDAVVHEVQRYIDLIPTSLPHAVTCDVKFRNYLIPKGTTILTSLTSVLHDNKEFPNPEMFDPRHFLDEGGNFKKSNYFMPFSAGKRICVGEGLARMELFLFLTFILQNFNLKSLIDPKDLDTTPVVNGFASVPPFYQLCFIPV
`O=C(O)[C@H](Cc1ccc(O)c([N+](=O)[O-])c1)N1C(=O)c2ccccc2C1=O`: the “activity, negative = inhibition” value was 26.2% [at 11.4 µM] (inactive). Still for that read-out and setting: the result for `O=C(N/N=C/c1cccc([N+](=O)[O-])c1)c1cc2c(ccc3ccccc32)o1` reads 5.13% (inactive). Consider `O=C(O)C[C@H](NC(=O)CP(=O)(O)O)C(=O)O.[NH-][C@@H]1CCCC[C@@H]1[NH-].[Pt]`, for which the activity, negative = inhibition was -14.4% [at 11.4 µM] (inactive). In the case of `COC(=O)[C@@H]1CC[C@H](C)[C@@H](c2ccc(C)cc2)N1C(=O)c1ccc(/C=N\O[C@@H](C)CN2CCCCc3nc(C)c(C)cc32)cc1`, the “activity, negative = inhibition” value is -15.5% [at 11.4 µM] (inactive).

With `CCNc1ncc2nc(C)c(=O)n(Cc3cccs3)c2n1`, the “activity, negative = inhibition” value was -27.9% (inactive). For `COc1ccccc1N1CCN(c2nc(-c3ccccc3)cc(C(F)(F)F)n2)CC1`, the AC50 is 1 µM (active). Turning to `COc1ccc2c(c1)CCc1sc(NC(=O)c3ccc(C)cc3)nc1-2`, the half-maximal activity concentration (AC50) is 3.55 µM (active).

Consider `Cc1ccc(Cl)cc1N1CCN(S(=O)(=O)c2ccc3c(c2)OCCO3)CC1`, for which the AC50 was 3.98 µM (active). For `O=C(CSc1nnc2sc3ccccc3n12)NCc1ccco1`, the concentration at half-maximal activity (AC50) is 10 µM (active). For the molecule `O=C(Nc1cccc(F)c1)N1CCC2(CC1)CCN(C(=O)c1csnn1)CC2`, the “activity, negative = inhibition” value is -22.8% (inactive). With `O=C1C(=O)N(Cc2ccc(Cl)c(Cl)c2)c2ccccc21`, the “activity, negative = inhibition” value is -16.7% (inactive). Consider `Cc1ccc(C)n1CCN1CCN(CC(=O)Nc2cc(C(F)(F)F)ccc2Cl)CC1`, for which the half-maximal activity concentration (AC50) is 10 µM (active). Turning to `COc1ccc(NC(=O)N2CCC3(CC2)CCN(C(=O)c2cccc(F)c2)CC3)cc1`, the “activity, negative = inhibition” value is 7.83% (inactive).

Turning to `NC(=O)CSc1nc2sc(-c3ccccc3)cc2c(=O)n1N`, the AC50 was 15.8 µM (active). With `Cc1cc2c(cc1C)NC1=C(N2)O[C@H](c2c[nH]c3ccc(COc4ccccc4)cc23)C1=O`, the AC50 is 0.501 µM (active). For `Cn1c(=O)n(CCC(=O)O)c2ccccc21`, the “activity, negative = inhibition” value is 4.21% (inactive). In the case of `Cc1ccc(C(=O)O)cc1N1C(=O)c2cccc3cc(Br)cc(c23)C1=O`, the AC50 was 14.1 µM (active).

In the case of `CCNc1ncc2nc(-c3cn(C)c4ccccc34)c(=O)n(CCC#N)c2n1`, the “activity, negative = inhibition” value was -6.26% (inactive). As to `CC1CC(C)CN(C(=O)CNS(=O)(=O)c2ccc(Br)s2)C1` (stereo unspecified), the concentration at half-maximal activity (AC50) was 4.47 µM (active).

As to `CC1CCCC(n2c(=S)[nH]c3ccccc3c2=O)C1C` (stereo unspecified), the AC50 was 0.1 µM (active).

Take `CCOC(=O)c1oc2ccccc2c1NC(=O)c1ccc(S(=O)(=O)N(C)C)cc1`: the “activity, negative = inhibition” value was -18.8% (inactive). As for `O=C(NC1(C(F)(F)F)NC(=O)N(Cc2cccnc2)C1=O)c1ccccc1` (stereo unspecified), the concentration at half-maximal activity (AC50) is 15.8 µM (active). Same read-out and setting: in the case of `COc1ccc(/C=C(/C(=O)Nc2ccccc2C(=O)NC(C)C)c2ccccc2)cc1` it was 15.8 µM (active). As for `COc1ccc(OC)c(NC(=O)Cn2cccc2)c1`, the AC50 is 6.31 µM (active). Regarding `CCOC(=O)Nc1ccc2c(c1)OCO2`, the concentration at half-maximal activity (AC50) is 20 µM (active). Turning to `O=C(NCCC[N+]1=CC=N[C@H]1c1ccccc1)N1CCCc2nc(-c3ccc(Br)cc3)ccc21`, the activity, negative = inhibition is -32% [at 11.4 µM] (inactive).

As for `COc1ccccc1CN1CCCC2(CCN(S(C)(=O)=O)CC2)C1`, the “activity, negative = inhibition” value is 4.75% (inactive). As for `O=C(c1cc(O)c(O)c([N+](=O)[O-])c1)c1ccccc1F`, the “activity, negative = inhibition” value is -8.03% (inactive).

Take `COc1ccc(-n2c(=O)c(C)nc3cnc(Nc4ccccc4)nc32)cc1`: the “activity, negative = inhibition” value was -35.7% (inactive). As for `CC(=O)OC[C@@H]1O[C@@H](O/N=C2/C[C@@H](O)[C@@H](O)[C@@H]3[C@H]4C(=O)N(c5ccc(F)cc5F)C(=O)[C@@H]4CC[C@@H]23)[C@H](OC(C)=O)[C@H](OC(C)=O)[C@@H]1OC(C)=O`, the activity, negative = inhibition was 51.5% [at 11.4 µM] (inactive).

`O=C(O)Cc1c[nH]c2ccc(O)cc12`: the “activity, negative = inhibition” value was 36% (inactive). Regarding `Cn1c(=O)c(-c2ccc(Cl)cc2)nc2cncnc21`, the “activity, negative = inhibition” value is -17.1% (inactive). Regarding `Cc1cc(O)c(C(C)C)cc1C1(c2cc(C(C)C)c(O)cc2C)OC(=O)c2ccccc21`, the AC50 is 3.16 µM (active). On to `C[C@H]1COC(=O)[C@H](Cc2ccccc2)NC(=O)[C@@H](C)COC(=O)[C@H](Cc2ccccc2)NC1=O`, for which the activity, negative = inhibition was -17.3% [at 11.4 µM] (inactive). With `Cc1cccc(C(CC(=O)N2CCCC2)c2ccccc2)c1O` (stereo unspecified), the AC50 is 1.41 µM (active). As to `O=c1c(-c2ccc(F)cc2)nc2cnc(N3CCOCC3)nc2n1C1CC1`, the “activity, negative = inhibition” value is 2.66% (inactive). With `O=c1cc(O)cc(/C=C\c2ccc(O)c(O)c2)o1`, the “activity, negative = inhibition” value was -24.2% (inactive). Regarding `CCn1c(=O)[nH]c2ccccc21`, the “activity, negative = inhibition” value was -16.8% (inactive). As for `CCOC(=O)c1ccccc1Oc1c(F)c(F)nc(NCCO)c1F`, the AC50 was 2.51 µM (active).

For `CC1(C)CC(=O)C(C(C#Cc2ccccc2)C2=C(O)CC(C)(C)CC2=O)=C(O)C1`, the half-maximal activity concentration (AC50) is 4.47 µM (active). As for `O=C(c1cccc(F)c1)N1CCC2(CC1)CN(c1cccc(-c3ccccc3)c1)C2`, the “activity, negative = inhibition” value was 1.93% (inactive). With `O=C(c1cnccn1)N1CCC2(CC1)CN(C(c1ccccc1)c1ccccc1)C2`, the “activity, negative = inhibition” value was -22.3% (inactive). For `O=C(O)CN(CCN(CC(=O)O)CC(=O)O)CC(=O)O.[Cu]`, the activity, negative = inhibition is -41.9% [at 11.4 µM] (inactive).

Turning to `COc1ccccc1-c1ccc2ncnc(NCc3ccccc3)c2c1`, the AC50 was 3.98 µM (active). Regarding `O=C(NCCc1ccccc1)N1c2ccccc2Sc2ccccc21`, the AC50 was 2.82 µM (active). For `N#Cc1ccc(CN2CCC3(CC2)CCN(S(=O)(=O)c2ccccc2)CC3)cc1`, the “activity, negative = inhibition” value was 5.6% (inactive). For `Fc1ccc(Nc2ncncc2-c2ccoc2)cc1`, the “activity, negative = inhibition” value was -37.3% (inactive). The same measure, in the same setting: in the case of `COc1cccc(Nc2ncc3nc(C)c(=O)n(CCc4ccccc4)c3n2)c1` it was -33.4% (inactive). For the molecule `COc1cccc(OC)c1C(=O)NC(=S)N1CCN(c2ccc(C(F)(F)F)cc2[N+](=O)[O-])CC1`, the AC50 was 14.1 µM (active). For `CN(CC(=O)O)Cc1c(O)c(Cl)cc(Cl)c1Cl`, the activity, negative = inhibition was 40.6% [at 11.4 µM] (inactive).

With `O=S(=O)(c1cnccc1N1CCN(CCO)CC1)N1CCCC1`, the activity, negative = inhibition was 33.1% [at 11.4 µM] (inactive). As to `CC1(C)OC(=O)NC1=O`, the activity, negative = inhibition is 24.8% [at 25.6 µM] (inactive). Take `CCOc1ccc(Cc2nc(C)c(CC(=O)N3CCOCC3)c(=O)[nH]2)cc1`: the “activity, negative = inhibition” value is -0.806% (inactive). Take `O=C(NCc1cn(-c2ccccc2)nc1-c1ccccc1)c1cc([N+](=O)[O-])cc([N+](=O)[O-])c1`: the AC50 was 1.78 µM (active). `S=C1N(c2ccccc2)C(c2ccc(Cl)cc2)N2CCCN12` (stereo unspecified): the AC50 was 2.24 µM (active). `COC(=O)CC[C@@H](C)[C@H]1CC[C@H]2[C@H]3CC[C@H]4C[C@@H]5CC[C@@]4(C)C3(O5)[C@@H](Br)[C@@H](Br)[C@@]12C`: the activity, negative = inhibition is -31% [at 11.4 µM] (inactive). On to `CCn1c2ccccc2c2nnc(NCCCO)nc21`, for which the “activity, negative = inhibition” value is 5.92% [at 11.4 µM] (inactive).

Regarding `CCOC(=O)c1oc2nc(CC(C)C)c3c(c2c1N)CCC3`, the AC50 was 11.2 µM (active). With `O=C1c2ccccc2C(Cc2ccncc2)(Cc2ccncc2)c2ccccc21`, the “activity, negative = inhibition” value is -30.9% (inactive). Turning to `Cc1cc2ccccn2c1C(=O)c1ccc(Cl)cc1`, the AC50 is 1.26 µM (active). Take `COc1c(O[C@H]2O[C@@H](CO)[C@@H](O)[C@@H](O)[C@@H]2O)cc2c(c1OC)-c1ccc(SC)c(=O)cc1[C@H](NC(C)=O)CC2`: the AC50 result was “inactive”.

Broadly, the AC50 is the concentration giving half of the maximal activity seen.
